# Values joined by “and” are separate entries in the source; they are usually repeats but may differ in a detail not shown here. Identical values can stand only once. The campaign covered roughly 91,000 compounds. About 130 (0.14%) were called active. Roughly 3% stayed inconclusive and do not appear here. The call rests on the fitted dose curve; in most records, active means well fitted inhibition curve with a large enough effect; inconclusive means small, poorly fitted or top-dose-only effect; inactive means flat fitted curve, though single readings scatter. For the sample, actives were picked, then their nearest neighbours and some compounds at random. Some structures have more than one record in an assay (separate samples or runs), and their calls can disagree.
# System: Uracil-DNA glycosylase
# Assay: Primary qHTS assay for inhibitors of Activation Induced Cytidine Deaminase (AID): UDG Counterscreen signal; further: nearly all actives have a fitted effect of over 65% in size
# Settings: FRET deamination/UDG coupled assay, UDG read, 4 h; series mostly up to 115 µM; activity change, negative = inhibition: at the top concentration
# Description: Assay Provider (PI) Patricia Gearhart Ph.D.
# National Institute on Aging
# National Institute of Health (NIH), Bethesda, MD
# Assay Provider (PI) Rahul Kohli Ph.D.
# Perelman School of Medicine
# University of Pennsylvania, Philadelphia, PA
# Activation-Induced Deaminase (AID) is a cytosine deaminase which converts cytosine into uracil within stretches of ssDNA. The presence of uracil in DNA initiates a cascade of mutagenic DNA repair to introduce point mutations and DNA double strand breaks. Specific targeting of AID to the immunoglobulin heavy chain loci (Igh) promotes mutagenesis in the antibody variable region for somatic hypermutation (SHM) or switch regions leading to class switch recombination (CSR). However, AID also plays a role in accumulating unnecessary mutations across the genome. Mis-targeting of AID results in the initiation of tumor development and leads to greater drug resistance among cancer cells when continually expressed. To identify an AID inhibitor, a small molecule library will be screened in collaboration with NCATS core facility at NIH. To confirm biological function, inhibitors will be examined in an in vitro murine B-cell activation assay and subsequent secondary validation screens. Top molecules will be further screened to identify inhibitory efficacy against a wild type primary splenocytes assay. Using these approaches, we hope to identify a small molecule with great efficacy and low toxicity for use as a molecular probe to further characterize AID's intricacies, or even as a therapeutic.
# A FRET based analysis of cytosine deamination, was developed to identify potential inhibitors of AID catalytic activity. This screen has two signal output, Read 1 evaluates the AID inhibition response. The second readout (Read 2) evaluates UDG response and is uses as a counterscreen to exclude false positive inhibitors. Inhibition in AID and inactivity in the UDG signal is the desired outcome for this assay.
# SEQUENCE No. (e.g., 1, 2, 3, etc.); […] (e.g., Cells, Incubation, Reagent, etc.); VALUE; DESCRIPTION
# 1a; Reagent; 3 uL; [4/3x] 1 uM AID/2.67 U/mL UDG
# 1b; Reagent; 3 uL; 2 U/mL UDG
# 1c; Reagent; 3 uL; 1 uM AID
# 2a; Compound; 46 nL; Follow-up plates (0.64 uM - 10 mM)
# 2b; Control; 46 nL; ATA ([…] - 10 mM)
# 3; Time; 10 min; incubation at room temperature
# 5; Time; 4 hr; incubation at room temperature
# 6; Reagent; 4 uL; [2x] 250 mM NaOH
# 7; Time; 15 sec; centrifuge at 1000 rpm
# 8; Time; 30 min; incubation at room temperature
# 9a; Detection; fluorescence (Read 1: AID); EnVision (PerkinElmer) plate reader, 540 excitation and 590 emission filters
# 9b; Detection; fluorescence (Read 2: UDG); EnVision (PerkinElmer) plate reader, 560 excitation and 665 emission filters
# NOTES (numbers refer to sequence above)
# 1a; Reagents were dispensed in a medium-binding black solid-bottom Greiner plates (789176F) using a BioRptr liquid dispenser. Dispense 3 uL of [4/3x] 1 uM AID (provided by Kohli lab) and [4/3x] 2 U/mL UDG (NEB M0280L) into columns 1, 2, 5 to 48.
# 1b; Dispense 3 uL of [4/3x] 2 U/mL UDG into column 3.
# 1c; Dispense 3 uL of [4/3x] 1 uM AID into column 4.
# 2a; Compound (7-points [uM] (0.64; 3.2; 16; 80; 400; 2,000; 10,000; 20,000) double pin-transferred (Dip Factor = 2) using the Kalypsys (Wako USA) pintool equipped with a 1536 pinhead for a final concentration range of 7.32 nM - 114 uM.
# 2b; 10 mM Aurintricarboxylic Acid (Sigma A1895) (ATA, 8-point, n = 2, 1:2.5 dilution in column 2) double pin-transferred (Dip Factor = 2) using the Kalypsys (Wako USA) pintool equipped with a 1536 pinhead for a [final] range of 186 nM - 114 uM.
# 3; Room temperature incubation.
# 4; Dispense 1 uL of substrate mixture from the Kohli lab [4x] […] DJC20 and [4x] 250 nM DJC23 into columns 1 to 48 .
# 5; Room temperature incubation.
# 6; Dispense 4 uL of substrate mixture [2x] 250 mM NaOH into columns 1 to 48.
# 7; Centrifugation step to remove bubbles.
# 8; Room temperature incubation
# 9a; Fluorescence signal (column label AID) was read using the EnVision plate reader. […]
# On the % scale 0 is the no-effect control and ±100 the full control effect; potency means the concentration at half of the fitted maximal effect.
SMILES,"activity change, negative = inhibition",Potency
Fc1cccc(CSc2nnc(-c3ccccc3F)n2C2CC2)c1,0.268% (inactive),–
CC(C)(C(=O)Nc1ccc(F)c(NC(=O)C2CC2)c1)c1ccccc1,8.51% (inactive),–
CC(c1nc(C(C)(C)C)no1)N(C)Cc1ccc2c(c1)OCO2 (stereo not given),4.82% (inactive),–
CN(Cc1ccc(C(C)(C)C)cc1)C(=O)C1CCN(C(=O)/C=C/c2ccccc2)CC1,1.65% (inactive),–
CCOc1ccc(-c2csc(-c3ccc(Cl)cc3)n2)cc1,-7.65% (inactive),–
C/C=C/Cn1c(=O)c2c(nc(-n3nc(C)cc3C)n2CC)n(C)c1=O,-7.1% (inactive),–
Cc1cc(=O)oc2c(C)c(OC(C)C(=O)NCCc3ccc(S(N)(=O)=O)cc3)ccc12 (stereo not given),-0.637% (inactive),–
CNC(=O)C1CCN(Cc2csc(-c3ccc(C(F)(F)F)cc3)n2)CC1,-2.96% (inactive),–
CC(Oc1ccc(/C=C(/C#N)c2nc3ccccc3[nH]2)cc1)C(=O)O (stereo not given),-8.6% (inactive),–
COCC(=O)N(Cc1cccs1)C1CC1,-5.11% (inactive),–
O=S(=O)(CCN1CCN(c2cnccn2)CC1)c1ccccc1,5.91% (inactive),–
O=C(c1ccc2c(c1)N(Cc1ccccc1)C(=O)c1ccccc1S2=O)N1CCC2(CC1)OCCO2 (stereo not given),1.58% (inactive),–
C/C(=N/Nc1ccnc2cc(Cl)ccc12)c1cccc(N)c1,-26.9% (inactive),–
O=C(CCn1ccc2ccccc21)N1CCN(S(=O)(=O)c2ccccc2)CC1,-11.7% (inactive),–
CCCn1nc(C(=O)OCC(N)=O)c2ccccc2c1=O,2.78% (inactive),–
CSc1ccc(Cl)c(C(=O)Nc2ccc(F)c(F)c2)c1,1.41% (inactive),–
COc1ccc(-c2nc3ccccc3o2)cc1NC(=O)c1ccc(Cl)cc1,5.28% (inactive),–
O=C(COC(=O)Cc1n[nH]c(=O)c2ccccc12)NCC1CCCO1 (stereo not given),-1.41% (inactive),–
Cc1cccc(N(CCC(N)=O)C(=O)c2ccc(C#N)cc2)c1,-1.04% (inactive),–
O=C(NCc1cccc(OC(F)F)c1)c1ccccc1-n1cnnn1,0.583% (inactive),–
Cc1cc2nc(-c3ccccc3)c(-c3ccccc3)nc2cc1C,6.41% (inactive),–
CC(C)(C)C(=O)NCCCC(=O)NCc1cccnc1,-10.4% (inactive),–
COc1cccc(NC(=O)C2(C#N)CCCC2)c1,-4.53% (inactive),–
CCC(CC)C(=O)Nc1cccc(F)c1,-3.56% (inactive),–
CNc1c(NC(=O)Nc2ccccc2F)c(=O)oc2ccccc12,35.6% (inactive),–

SMILES,"activity change, negative = inhibition",Potency
O=C(CCc1ccncc1)Nc1ccccc1,-0.596% (inactive),–
CCc1ccc(N(CC)C(=O)CCn2cnc3onc(-c4ccc(F)cc4)c3c2=O)cc1,–,89.1 µM (active)
CC(C)(C)C(=O)NCC(=O)O,-1.68% (inactive),–
CCCCCn1nc(C(=O)Nc2nccs2)c2ccccc2c1=O,-2.82% (inactive),–
O=C(CCc1c[nH]c2ccccc12)N1CC=C(c2ccccc2)CC1,-12.6% (inactive),–
COCCNC(=O)CS(=O)Cc1nc(-c2ccc(C)cc2)oc1C (stereo not given),10.9% (inactive),–
CCCC(=O)Nc1ccccc1N1CCN(Cc2nc3ccccc3n2C)CC1,-1.83% (inactive),–
CCC(C)Nc1oc(-c2ccc(COc3ccc(Cl)cc3)o2)nc1C#N (stereo not given),-4.75% (inactive),–
O=C(COC(=O)c1cnc2ccccc2n1)NC12CC3CC(CC(C3)C1)C2,7.71% (inactive),–
Cc1cnc(NC(=O)c2nc(C)n(-c3ccc(Cl)cc3)n2)s1,-1.14% (inactive),–
CNCCC(F)(F)F,-1.7% (inactive),–
Fc1ccc(/C=N/N=C/c2ccc(F)cc2F)c(F)c1,0.601% (inactive),–
COc1ccc(N(CC(=O)N2CCN(C)CC2)S(=O)(=O)c2ccccc2)cc1Cl,0% (inactive),–
O=C(CSc1ncnc2ccccc12)Nc1ccc(Cl)c(C(F)(F)F)c1,-1.99% (inactive),–
COc1cc(/C=N/O)ccc1O,0.299% (inactive),–
O=C(NCc1ccc2c(c1)OCO2)c1cccc(N2CCCN(Cc3ccc(F)cc3)C2=O)c1,3.74% (inactive),–
N#Cc1cccnc1NCCC12CC3CC(CC(C3)C1)C2,-4.49% (inactive),–
CCc1nn2c(=O)cc(CN3CCCCC3C)nc2s1 (stereo not given),-6.52% (inactive),–
CNC(=O)c1ccc2c(c1)CCCN2C(=O)c1ccc(Cl)cc1,4.74% (inactive),–
Cc1ccccc1OCc1ccc(-c2nc(C#N)c(N3CCCCC3)o2)o1,-12.8% (inactive),–
CC1CCN(C(=O)CSc2nnc(-c3ccco3)n2N)CC1,3.21% (inactive),–
COc1ccc(COC(=O)C2CCN(S(=O)(=O)c3c(Cl)cccc3Cl)CC2)cc1F,3.16% (inactive),–
Cn1nc(C(=O)Nc2ccc(C(F)(F)F)cc2)c2ccccc2c1=O,-3.73% (inactive),–
O=C(NCc1coc(-c2cccs2)n1)c1cccc(C(F)(F)F)c1,-14.5% (inactive),–
Cc1c(-c2ccccc2)[o+]c2ccccc2c1C#Cc1ccccc1,-12.2% (inactive),–

SMILES,"activity change, negative = inhibition",Potency
Cc1ccc(C)c(S(=O)(=O)N2CCN(C(=O)CCc3ncc(-c4ccc(F)cc4F)o3)CC2)c1,-8.7% (inactive),–
O=C(CCC1CCCC1)NCCc1cccnc1,-8.17% (inactive),–
O=C(O)c1ccc(CSc2cccc(Cl)c2)cc1,-2.1% (inactive),–
CC(=O)N(Cc1ccc2[nH]ccc2c1)C1CC1,12.3% (inactive),–
COc1cc(Br)cc2cc(-c3nc(-c4nonc4N)no3)c(=O)oc12,-7.39% (inactive),–
Cc1ccc(CNC(=O)c2ccc(=O)[nH]c2)s1,-0.737% (inactive),–
CC(=O)c1ccc2[nH]c(C(=O)O)cc2c1,-0.705% (inactive),–
CCOC(=O)c1noc2nc(C)nc(Nc3ccc(CC)cc3)c12,-1.12% (inactive),–
Cc1scc(C(=O)NCCC2=CCCCC2)c1C,-2.73% (inactive),–
NS(=O)(=O)c1ccc(CCNc2ncnc3c2cnn3-c2ccccc2Cl)cc1,-2.13% (inactive),–
Nc1ccc(C(=O)O)cn1,-0.258% (inactive),–
O=C(CCC1CCCCC1)Nc1cccc(F)c1,-0.33% (inactive),–
O=C(CCc1cccs1)NCC1CC1,-9.5% (inactive),–
OC(COCc1ccccc1F)Cn1nnc(-c2cccnc2)n1 (stereo not given),-1.08% (inactive),–
COc1ccc(C(=O)Oc2ccc(Cl)cc2C)c(OC)c1,0.0357% (inactive),–
COc1ccccc1Oc1c(C)oc2cc(OC(=O)c3ccc4c(c3)OCO4)ccc2c1=O,12.7% (inactive),–
COc1ccc(CN(Cc2cc(=O)oc3cc(C)c(C)cc23)C2CC2)cc1,-3.27% (inactive),–
CC(C)Cc1nc(NCc2ccncc2)c(C#N)c2c1CCCC2,4.28% (inactive),–
CCOC(=O)c1cc(-c2ccc(S(=O)(=O)N3CCN(c4cc(Cl)ccc4C)CC3)s2)on1,-3.8% (inactive),–
CC(C)c1cccc(C(C)C)c1-n1ccnc1,0.0082% (inactive),–
FC(F)(F)c1cccc(Oc2ncnc3sc(-c4ccccc4)cc23)c1,-7.76% (inactive),–
Cc1ccc(-n2ncc3c(NCCCn4ccnc4)ncnc32)cc1Cl,-13.3% (inactive),–
Clc1cccc(-n2ncc3c(NCCc4ccccc4)ncnc32)c1,–,inactive and 89.1 µM (active)
CN(C)c1ccc(NC(=O)CCC2CCCC2)cc1,-8.67% (inactive),–
COc1cc(CNC(=O)C(C)Oc2ccccc2)ccn1 (stereo not given),2.82% (inactive),–
